Values joined by “and” are separate entries in the source; they are usually repeats but may differ in a detail not shown here. Equal values may be shown once. Records with an inconclusive call do not appear. A number with no mark means an inactive call. Active and inactive are the calls of the source. Calls come from the whole dose curve; as a rule, active = well fitted activation curve with a large enough effect; inconclusive = small, poorly fitted or top-dose-only effect; inactive = no such curve, though single readings can be large or run the other way.
Potency is the fitted concentration of half-maximal effect.

The target in the assay is Cellular tumor antigen p53 (Homo sapiens) (UniProt P04637). The assay can be described thus: Primary qHTS for small molecule compounds that upregulate eGFP-tagged delta133p53alpha (in N-terminal) cells. (AID 2060322).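 For activation: cells pre-induced with doxycycline then dosed without doxycycline; series mostly up to about 56 µM; 0% = DMSO vehicle and 100% = reference activator.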 Note: nearly all actives have a fitted effect of over 75% in size. Particulars: NCI-H358 eGFP-delta133p53alpha fluorescence, 24 h; activation: stronger effect = higher value. An outline of the steps: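 NCI-H358 cells pre-induced 24 h with 10 ng/ml doxycycline for eGFP-delta133p53alpha, plated dox-free and exposed 24 h at 37C to titrated compounds. Fixed, Hoechst-stained; gated GFP peak intensity by laser scanning cytometry, normalized to DMSO (0%) and 57.5 uM 5-azacytidine (100%).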
Chain of Cellular tumor antigen p53 (Homo sapiens) (P04637 whole entry, looked up): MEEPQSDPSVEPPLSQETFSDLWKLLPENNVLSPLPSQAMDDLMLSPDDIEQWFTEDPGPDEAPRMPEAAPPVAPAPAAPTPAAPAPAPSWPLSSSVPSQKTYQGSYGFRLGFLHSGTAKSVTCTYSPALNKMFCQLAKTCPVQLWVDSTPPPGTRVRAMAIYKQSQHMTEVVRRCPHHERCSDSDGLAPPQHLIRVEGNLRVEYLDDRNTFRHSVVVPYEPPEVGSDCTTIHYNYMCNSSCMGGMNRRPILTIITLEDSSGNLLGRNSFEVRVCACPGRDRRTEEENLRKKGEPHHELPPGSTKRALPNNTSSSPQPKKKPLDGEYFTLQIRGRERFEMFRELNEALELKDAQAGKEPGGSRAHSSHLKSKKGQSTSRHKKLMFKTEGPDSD
As for `O=C(N/N=C/c1ccc([N+](=O)[O-])o1)c1ccc(O)cc1`, the activation is 24.3%.
Same read-out and setting: next, `O=C(CN1C(=O)C2(CCCC2)NCC1c1cc(F)cc(F)c1)Nc1ccc2c(c1)CC1(C2)C(=O)Nc2ncccc21` (stereo not given): 0.477%; `CCOC(=O)c1ccc(O)c(O)c1`: -23.2%.
Consider `Nc1cccc2c1CN(C1CCC(=O)NC1=O)C2=O` (stereo not given), for which the activation is 21.6% and -10.9%.
Take `CC(=O)c1ccc2c(c1)N(CCCN1CCC(CCO)CC1)c1ccccc1S2`: the activation was 0%.
Same read-out and setting: to `CCN1CC(CCN2CCOCC2)C(c2ccccc2)(c2ccccc2)C1=O` (stereo not given) belongs 5.08%; to `OCC(O)CS` (stereo not given), -8.47%; to `COc1cc(OC)cc(-c2ccc3ncc4ccc(=O)n(-c5ccc(N6CCNCC6)c(C(F)(F)F)c5)c4c3c2)c1`, -7.04%.
Turning to `Cc1ccc(Cl)c(OCC(O)CNC(C)(C)C)c1` (stereo not given), the activation is -2.51%.
Regarding `CCN(CC)CCNC(=O)c1c(C)[nH]c(C=C2C(=O)Nc3ccc(F)cc32)c1C`, the Potency was 12.5 µM (active).
In the case of `COC(=O)C(c1ccccc1Cl)N1CCc2sccc2C1` (stereo not given), the activation was 10.7%.
`CCOC(=O)Nc1ccc2c(c1)N(C(=O)CCN1CCOCC1)c1ccccc1S2`: the activation is 4.18%.
Regarding `CC(=O)ON=C1C(c2c(O)[nH]c3cc(Br)ccc23)=Nc2ccccc21`, the activation was 53.3%.
On the same count and under the same terms, next, `C[C@@H](O)[C@H]1C(=O)N2C(C(=O)O)=C(S[C@@H]3CN[C@H](C(=O)N(C)C)C3)[C@H](C)[C@H]12`: 7.34%.
For the compound `NC1CCC(Nc2nc(Nc3ccc(C(=O)N4CCCCC4)cc3)c3ncn(-c4cccc(F)c4)c3n2)CC1` (stereo not given), the activation is -1.24%.
`C[N+]1(C)CCCC(OC(=O)C(O)(c2ccccc2)c2ccccc2)C1` (stereo not given): the activation was -37.9%.
For the compound `C/C(=C(/OCCOc1ccc(Cl)cc1)c1ccc(Cl)cc1Cl)n1ccnc1`, the activation is 7.53%.
Take `C[C@@]12C[C@@]3(O)O[C@@H](O1)[C@]1(COC(=O)c4ccccc4)[C@@H]3C[C@@]12O[C@@H]1O[C@H](CO)[C@@H](O)[C@H](O)[C@@H]1O`: the activation was 35.7%.
As for `Cc1cccc(C)c1NC(=O)CN1CCCCCC1`, the activation is 6.69%.
Regarding `CC1=C(C(=O)O)N2C(=O)[C@@H](NC(=O)[C@H](N)c3ccc(O)cc3)[C@H]2SC1`, the activation was 0%.
Same read-out and setting: next, `Clc1ccc2c(c1)Nc1ccccc1S2`: 20.9%; `NCCNc1cccc2ccccc12`: 24.3%; `CCCCCCCCCCCCCCCCCCOCC(O)CO` (stereo not given): -16.4%.
With `C[C@H]1[C@H](NC(=O)C(=NOC(C)(C)C(=O)O)c2csc(N)n2)C(=O)N1S(=O)(=O)O`, the activation is -31.5%.
On to `Cc1ccc(C(=O)C(=O)O)cc1C`, for which the activation was -13%.
As to `O=C1CCc2ccccc2O1`, the activation was -6.7%.
`Nc1ccc(S(=O)(=O)c2ccc(N)cc2)cc1`: the activation is 7.53%.
Same read-out and setting: next, `CCCCC(CC)COC(=O)c1ccc(N(C)C)cc1` (stereo not given): 0.837%; `O=C(O)CCc1nc2ccccc2[nH]1`: 0.565%; `CC(=C(CCOC(=O)C(C)C)SSC(CCOC(=O)C(C)C)=C(C)N(C=O)Cc1cnc(C)nc1N)N(C=O)Cc1cnc(C)nc1N`: -4.18%.
In the case of `CON=C(C(=O)N[C@@H]1C(=O)N2C(C(=O)O)=C(CSC(=O)c3ccco3)CS[C@H]12)c1csc(N)n1`, the activation is 4.83%.
Still for that read-out and setting: next, `Oc1c(I)cc(Cl)c2cccnc12`: -2.51%.
Take `Nc1ccc2c(c1)CN1C(=O)c3ccccc3C1=N2`: the Potency was 0.0601 µM (active).
Turning to `CCCC(=O)O[C@]1(C(=O)CCl)[C@@H](C)C[C@H]2[C@@H]3CCC4=CC(=O)C=C[C@]4(C)[C@@]3(F)C(=O)C[C@@]21C`, the activation was -8.37%.
Consider `CCCCCCCCCCC(CO)CCCCCCCC` (stereo not given), for which the activation was 16.4%.
As for `OC(CCCN1CCCCC1)(c1ccccc1)c1ccccc1`, the activation is -16.4%.
Turning to `NC(=O)NS(=O)(=O)c1ccc(N)cc1`, the activation is 7.53%.
As for `O=C(O)Cn1c(C(=O)Nc2nc(-c3ccccc3Cl)cs2)cc2ccccc21`, the activation is 5.08%.
With `CC(C)n1c(C=C[C@H](O)C[C@H](O)CC(=O)O)c(-c2ccc(F)cc2)c2ccccc21`, the activation was -24.6%.
Still for that read-out and setting: to `N#C/C(=C1\SCC(c2ccccc2Cl)S1)n1ccnc1` (stereo not given) belongs 5.08%.

Values taken from PubChem BioAssay (NCATS).
